This is a sample that favours compounds with a hit; in the whole collection about 0.34% have one here.
Vif-APOBEC3G blk: qHTS for Inhibitors of Vif-A3G Interactions: qHTS; DNA dC->dU-editing enzyme APOBEC-3G (Homo sapiens), Q9HC16; HeLa A3G-eYFP + Vif (tagged APOBEC3G with the HIV-1 protein that degrades it), YFP fluorescence, overnight; Potency, µM (highest dose often 46.1 µM), usual class: inhibitors; 410,000 tested, 0.076% active; AID 602310, 2012; further: nearly all actives have a fitted effect of over 60% in size
Target sequence (Q9HC16 whole entry, looked up): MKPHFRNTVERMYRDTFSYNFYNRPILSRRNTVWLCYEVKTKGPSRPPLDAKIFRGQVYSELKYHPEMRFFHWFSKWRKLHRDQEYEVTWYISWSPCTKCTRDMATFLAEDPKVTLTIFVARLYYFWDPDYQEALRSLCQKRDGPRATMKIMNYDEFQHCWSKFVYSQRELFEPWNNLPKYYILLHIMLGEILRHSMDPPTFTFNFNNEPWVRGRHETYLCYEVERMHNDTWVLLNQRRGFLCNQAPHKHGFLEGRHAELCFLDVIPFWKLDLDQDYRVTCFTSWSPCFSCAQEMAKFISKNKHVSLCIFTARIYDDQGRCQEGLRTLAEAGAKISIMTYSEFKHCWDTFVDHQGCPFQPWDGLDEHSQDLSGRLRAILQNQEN
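HeLa cells stably expressing Vif and C-terminally eYFP-tagged A3G, seeded overnight at 37 deg C, then exposed to compound by pintool overnight at 37 deg C. Rise in yellow fluorescence (Ex 488/Em 500-530, Acumen) marks blocked Vif-driven A3G degradation.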
Epigenetic reg: Quantitative High-Throughput Screen for Regulators of Epigenetic Control | murine LDR cells, GFP reporter derepression, 30 h | Potency, µM (doses to about 53.9 µM), actives largely listed as activators | 280,000 tested, 0.2% active | AID 1865, 2009; further: nearly all actives have a fitted effect of over 60% in size
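In this reporter-derepression format, murine cells bearing a silenced integrated CMV-GFP locus incubate with test compound (30 h, 37 C), then are washed and imaged; fluorescent objects of 20–120 um count as induced cells.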
Vif-A3F inh: qHTS for Inhibitors of Vif-A3F Interactions: qHTS; HeLa A3F-eYFP + Vif (tagged APOBEC3F with the HIV-1 protein that degrades it), YFP fluorescence increase; Potency, µM (series often up to 46.1 µM); 390,000 tested, 0.2% active; further: nearly all actives have a fitted effect of over 65% in size
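HeLa cells stably expressing Vif plus C-terminally eYFP-tagged A3F were seeded, incubated overnight at 37 deg C, dosed with compound, incubated overnight again at 37 deg C. Yellow fluorescence (Ex 488/Em 500-530) reported blocked Vif-mediated A3F-eYFP degradation.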
Hits are given with their value; . = inactive; ? = inconclusive; / = no result shown. The call rests on the fitted dose curve; in most records, active means well fitted curve in the direction sought with a large enough effect; inconclusive means small, poorly fitted or top-dose-only effect, or another doubt; inactive means no such curve, though single readings can be large; an effect the other way counts as inactive or inconclusive.

SMILES	Vif-APOBEC3G blk	Epigenetic reg	Vif-A3F inh
COc1ccc(C2C=C(c3ccccc3)Nc3nc(NC(=O)/C=C/c4ccccc4OC)nn32)cc1 (centres undefined)	.	.	.
Cc1ccc2c(c1C)NC(=O)CC(c1ccccc1O)=N2	.	.	11µM
Cc1nn2c(=O)cc(COC(=O)c3ccccc3NC(=O)c3cccs3)nc2s1	.	.	.
Nc1ccc(C(Cc2ccnc3ccccc23)Cc2ccnc3ccccc23)cc1	.	/	/
COc1cc(/C=C(\C#N)c2nc3ccc(C)cc3[nH]2)ccc1OC(C)C	.	?	25µM
C(=Nc1ccc(/C=C/c2ccnc3ccccc23)cc1)c1cccs1	.	/	/
CN(C)CCNc1ccc2ncn3c4ccc(O)cc4c(=O)c1c23	?	/	25µM
CCc1ccc(OCCn2c(CCNC(=O)C3CCCCC3)nc3ccccc32)cc1	.	/	/
O=c1[nH]c(/C=C/c2cccc3ccccc23)nc2ccccc12	?	?	13µM
CCc1cccc2c(C(O)(c3c[nH]c4c(CC)cccc34)c3c[nH]c4c(CC)cccc34)c[nH]c12	.	/	/
Cc1nn2c(NCc3ccccn3)c3c(nc2c1-c1ccccc1)CCC3	.	22.4µM	.
Cc1ccc2c(c1)NC(=O)CC(c1ccccc1)=N2	.	.	.
COc1cc(/C=C/c2nc3ccccc3nc2/C=C/c2cc(OC)c(OC)c(OC)c2)cc(OC)c1OC	.	/	/
Cc1cc(/C=C/c2c(C)cnc3ccccc23)ccc1N(C)C	.	/	/
C=C1CC2C(=O)N(Cc3cc(OC)ccc3OC)C(C(=O)OCC)C1N2C (centres undefined)	.	/	/
COc1ccccc1N=c1oc2c(OC)cccc2cc1C(=O)NCc1ccco1	.	.	.
Cc1ccc(/C=C2/NC(=O)N(Cc3ccccc3F)C2=O)s1	?	3.5µM	?
CCOC(=O)c1c(/N=C/C2=C(O)CCCC2=O)sc(C)c1C	.	.	.
c1cc2c3c(c1)CCC[N+]3(C1CCCCC1)CCC2	.	/	/
CC1COC2=C1C(=O)C(=O)c1c2ccc2c1CCCC2(C)C (centres undefined)	/	.	/
CC1C/C(=N/Nc2nc3ccccc3[nH]2)CC(C)(C)C1 (centres undefined)	.	.	.
CCN1CCc2c(sc(NC(=O)c3ccc(S(=O)(=O)N4CCCC4)cc3)c2C(=O)NC)C1	.	/	?
CSc1ccc(/C=c2\s/c(=C\C(=O)C(C)(C)C)n(CC(=O)NCCC3=CCCCC3)c2=O)cc1	.	20µM	.
CCOc1cc(/C=C2/C(=N)N3C(=NC2=O)SN=C3S(C)(=O)=O)ccc1OC(=O)c1ccco1	.	/	12.6µM
N#Cc1c(N)n(CCNC(=O)c2ccc(Cl)cc2)c2nc3ccccc3nc12	.	.	.
SMILES	Vif-APOBEC3G blk	Epigenetic reg	Vif-A3F inh
O=C(C[n+]1cccc(Br)c1)c1ccc(I)cc1	.	/	/
CC1(C)S[C@@H]2[C@H](NC(=O)COc3ccccc3)C(=O)N2[C@@H]1C(=O)OCc1cccc2cccnc12	.	/	/
Cn1c(=O)c2c(-c3ccccc3Cl)n(-c3cc(Cl)ccc3O)cc2n(C)c1=O	.	.	.
C[C@H](NC(=O)OC(C)(C)C)[C@@H](O)c1ccco1	.	/	/
CN(C)c1ccc(/C=C(/C(=O)c2ccc(Cl)cc2Cl)n2cncn2)cc1	13µM	?	?
COc1ccc(CCNC(=O)C2CCN(c3nc4ccccc4nc3C(F)(F)F)CC2)cc1OC	.	.	.
O=C(COc1ccccc1C(=O)Nc1cccc(F)c1)Nc1ccc(Br)cc1	.	/	/
CCc1ccc2occ(CC(=O)N(Cc3ccccc3)C3CCS(=O)(=O)C3)c2c1 (centres undefined)	.	.	.
N=c1n(CCO)c2ccccc2n1Cc1ccc(Cl)cc1	.	.	.
COc1ccc2c(C)cc(SCC#N)nc2c1	?	.	22µM
CCCN(CCC)CC(O)Cn1cc(/C=C/C(=O)c2ccc(Br)cc2)c2ccccc21 (centres undefined)	.	16µM	?
COc1cc(-c2cc(C(=O)Nc3c(Cl)cc(Cl)cc3Cl)c3ccccc3n2)cc(OC)c1OC	.	.	.
CN1CCc2c(sc(NC(=O)c3cc4cc([N+](=O)[O-])ccc4s3)c2C(N)=O)C1	/	.	/
CCOC(=O)C[n+]1cccc(Br)c1	.	/	/
Cc1cc(/C=C/c2ccc3cc(N(C)C)ccc3[n+]2C)c(C)n1-c1ccccc1	/	22.4µM	/
COc1ccc(S(=O)(=O)N2CCN(c3ccccc3F)CC2)cc1-c1noc(C)n1	.	1.1µM	.
CCN(CC)/[N+]([O-])=N/OCOC(=O)C(C)c1ccc2cc(OC(C)=O)ccc2c1 (centres undefined)	.	/	/
Cc1cc2c(N=O)c(NO)ccc2[nH]1	5.6µM	16µM	?
CC(C)CSC1=NSC2=NC(=O)/C(=C\c3coc4ccccc4c3=O)C(=N)N12	?	.	22µM
CC(C)CC[n+]1ccccc1/C=C/c1ccc(N(C)C)cc1	10µM	/	7.9µM
CCOC(=O)c1ccc(-c2ccc(/C=C(\C#N)C(=O)Nc3ccc(C)cc3OC)o2)cc1	.	.	.
Cc1ccc2nc(/C(C#N)=C/c3ccc(-c4cccc(Cl)c4)o3)[nH]c2c1	7.9µM	?	3.2µM
O=C1N/C(=C/c2ccc(N3CCOCC3)cc2)C(=O)N1Cc1ccc(F)cc1	.	.	.
C/C(=N\NC(=O)Cc1ccccc1)c1ccc(Br)s1	.	/	.
COc1cc(/C=N\NC(=O)CN2CCOCC2)ccc1OCC(=O)Nc1ccc(C)c(C)c1	.	.	.
SMILES	Vif-APOBEC3G blk	Epigenetic reg	Vif-A3F inh
O=C(/C=C/C(=O)Oc1ccccc1C(=O)O)Oc1ccccc1C(=O)O	/	.	/
COc1cc(/C=N\Nc2ccc([N+](=O)[O-])cc2)ccc1OCC(=O)Nc1ccc(C)c(C)c1	.	6.3µM	10µM
Cc1cccc(/C=C(\C#N)c2nc3ccccc3c(=O)[nH]2)c1	.	.	.
Nc1c(C(=O)C2CC2)sc2nc(-c3cccs3)cc(C(F)(F)F)c12	.	3.5µM	0.63µM
CCCOCc1cc(CN2CCN(c3ccccc3OC)CC2)c(O)c2ncccc12	.	3.5µM	?
COc1cc(C=C2C(=O)c3ccccc3C2=O)cc(OC)c1OC	.	?	25µM
O=C(COC(=O)COc1ccc(Cl)cc1Cl)NC1CC1	.	/	.
CC(C)NC(=O)c1sc2nc(-c3cccs3)cc(-c3cccs3)c2c1N	.	.	?
Cc1nn(C)c2c1c(-c1ccccc1)cc(=O)n2C(C)C(=O)NCCc1ccc(Cl)cc1 (centres undefined)	.	.	.
CN1/C(=C/C=C(C#N)C#N)C(C)(C)c2ccccc21	.	.	?
CCOC(=O)c1ccc(-c2ccc(/C=C(\C#N)C(=O)Nc3c(C)cccc3Cl)o2)cc1	.	11.2µM	?
O=C(Nc1ccccc1-c1nc2ccccc2[nH]1)c1ccc(N2C(=O)CCC2=O)cc1	?	.	11µM
Cc1ccc(-c2cc(C(=O)N/N=C/c3ccc([N+](=O)[O-])o3)c3ccccc3n2)o1	.	/	.
O=C1C(Cl)=C(Nc2ccccc2)C(=O)c2ccccc21	.	.	.
Cc1ccc(N=C2NC(=O)/C(=C/c3cccn3C)S2)cc1C	?	.	?
CCCN1C(=O)/C(=C/c2c(N3CCNC(=O)C3CC(=O)OC)nc3c(C)cccn3c2=O)SC1=S (centres undefined)	/	14.1µM	/

Source: PubChem BioAssay
